The values that follow come from PubChem BioAssay AID1347055 (National Center for Advancing Translational Sciences (NCATS), 2019).

In all, about 54,000 compounds went through this assay and about 120 (0.22%) were called active. Another 8% or so got no clear call; they are omitted. Shown is part of a subset that was picked to be rich in actives. Values without a mark were called inactive. Calls follow the shape of the dose curve; as a rule, active = well fitted inhibition curve with a large enough effect; inconclusive = small, poorly fitted or top-dose-only effect, or effect the other way; inactive = flat fitted curve, though single readings scatter.
% is scaled to controls: 0 for no effect and ±100 for the full control effect.

The target in this assay is Fumarate hydratase, mitochondrial (Homo sapiens) (UniProt P07954). Nature of the assay: Identification of activators of human fumarate hydratase by quantitative high-throughput screening. Also: the screen sought activators but most active calls are inhibition curves; nearly all actives have a fitted effect of over 45% in size. The settings on record: FH coupled MDH/diaphorase resazurin fluorescence, 15 min; series mostly up to 79.9 µM; activity change, negative = inhibition: at the top concentration. From the text: Fumarate hydratase (FH) is a metabolic enzyme that is part of the Krebs-cycle, and reversibly catalyzes the hydration of fumarate to malate. Mutations of the FH gene have been associated with fumarate hydratase deficiency (FHD), hereditary leiomyomatosis, renal cell cancer (HLRCC), and other diseases. Currently there are no high-quality small molecule probes for studying human fumarate hydratase. To address this, we developed a quantitative high throughput screening (qHTS) FH assay and screened a total of 57,037 compounds in dose-response. While no inhibitors of FH were confirmed, a series of phenyl-pyrrolo-pyrimidine-diones (12 compounds) were identified as activators of human fumarate hydratase. […] The binding of two compounds from the series to human fumarate hydratase was confirmed by microscale thermophoresis. The low hit rate in this screening campaign confirmed that FH is a "tough target" to modulate, and the small molecule activators of human fumarate hydratase reported here may serve as a starting point for further optimization and development into cellular probes of human FH and potential drug candidates.
Chain of Fumarate hydratase, mitochondrial (Homo sapiens) (P07954 whole entry, looked up): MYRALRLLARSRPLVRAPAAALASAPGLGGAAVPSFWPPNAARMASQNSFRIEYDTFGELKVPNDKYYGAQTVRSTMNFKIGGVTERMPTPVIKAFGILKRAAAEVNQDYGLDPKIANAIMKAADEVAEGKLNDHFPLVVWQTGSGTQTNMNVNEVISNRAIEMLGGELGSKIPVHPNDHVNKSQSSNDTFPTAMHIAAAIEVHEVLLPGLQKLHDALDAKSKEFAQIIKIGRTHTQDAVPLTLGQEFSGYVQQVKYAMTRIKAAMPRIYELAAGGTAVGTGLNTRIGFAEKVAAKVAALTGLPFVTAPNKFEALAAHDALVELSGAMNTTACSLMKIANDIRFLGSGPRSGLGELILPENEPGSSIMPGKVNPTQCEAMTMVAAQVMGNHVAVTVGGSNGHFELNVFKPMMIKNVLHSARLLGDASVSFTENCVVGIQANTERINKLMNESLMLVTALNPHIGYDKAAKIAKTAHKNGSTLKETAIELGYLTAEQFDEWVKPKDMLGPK
For primary high-throughput screen, 3 ul of FH solution (containing 13.33nM human fumarate hydratase, 13.33IU/ml malic dehydrogenase, 0.2mM NAD, 0.067mg/ml diaphorase and 0.067mM resazurin in the assay buffer (50 mM Tris pH 8.0, 5 mM MgCl2, 0.01% Brij 3) was dispensed into each well in a black solid bottom 1536-well assay plate (Greiner Bio-One) using a BioRAPTR FRD dispenser (Beckman Coulter, Brea, CA). A 1536-well pintool dispenser outfitted with 20 nl pins (Wako Automation, San Diego, CA) was used to transfer 20 nL of DMSO-solubilized compound (Cherrypick plates) to each 1536-well assay plate. Each compound was screened at five concentrations: 15 nM, 151 nM, 1.5 uM, 15.4 uM, 76.9 uM. Following compound transfer, plates were incubated in room temperature for 10 minutes. 1 uL of substrate solution containing fumaric acid (160 uM) was dispensed via BioRAPTR FRD to initiate the reaction. Plates were immediately transferred to a ViewLux microplate imager (PerkinElmer, Waltham, MA), and any resulting resorufin fluorescence was measured (exitation/emission, 525/598 nm) at 0 and 15 minutes. The exposure time is 1 second. Fluorescence from each well was normalized using enzyme-free and DMSO-treated control wells on each plate, and changes in fluorescence (delta RFU) were calculated using the difference in fluorescent signal for each well at 15 minutes versus 0 minutes.
(In general: Resazurin is reduced to fluorescent resorufin, in cell work by metabolically active cells.)
For `Cc1cc(C)c(NC(=O)c2cc3sc(Cl)cc3n2C)c(C)c1`, the “activity change, negative = inhibition” value is -0.541%.
Next, `C/C=C(/COC(=O)/C(C)=C/C)C(=O)OC/C=C/c1ccc(OC)cc1`: -4.5% [at 53.3 µM]; `CCOC(=O)c1[nH]c(C)c(CCC(=O)N2CCN(c3ccccc3)CC2)c1C`: -6.53%; `O=C(Nc1ccc2nc(SCC(=O)N3CCCc4ccccc43)sc2c1)c1ccc(F)cc1`: -6.95%.
Next, `C[C@@H]1C/C=C/C=C\C=C\C=C\[C@H](O[C@@H]2O[C@H](C)[C@@H](O)[C@H](N)[C@@H]2O)C[C@@H]2O[C@](O)(C[C@@H](O)C[C@H]3O[C@@H]3/C=C/C(=O)O1)C[C@H](O)[C@H]2C(=O)O`: -0.5% [at 20.6 µM]; `COc1cccc(N=C2SC(C(=O)Nc3cccc(Cl)c3)CC(=O)N2C)c1` (stereo not given): -17%.
With `CCCOc1cccc(C(=O)Nc2cccc(NC(=O)c3ccc(C(C)(C)C)cc3)c2)c1` the figure was -3.92%.
On to `Cc1c(C2=CCN(C(=O)N(C)C(C)C)CC2)nnn1-c1cccnc1F`, for which the “activity change, negative = inhibition” value is -2.43%.
With `COC(=O)N1CCC(n2ncc3c(N4CCOCC4)nc(-c4ccc(NC(=O)Nc5ccc(CO)cc5)cc4)nc32)CC1` the figure was -11%.
With `CC(=O)O[C@@H]1c2c3c(cc(O)c2C(=O)O[C@@H]1C)O[C@@]1(C)[C@@H](O)C[C@H]2C(C)(C)C(=O)C=C[C@]2(C)[C@@H]1C3`, the “activity change, negative = inhibition” value is -6.54% [at 53.3 µM].
As for `CCOc1ccc(CC(=O)NCCc2csc3nc(-c4ccccc4F)nn23)cc1`, the “activity change, negative = inhibition” value is -12.1%.
Next, `C[C@H]1COCCN1c1cc(C2(S(=O)(=O)C3CC3)CC2)nc(-c2ccc(NC(=S)NCCO)cc2)n1`: -2.67%.
Take `Cc1cc(NC(=O)CSc2ncc(C(=O)Nc3ccc(Cl)cc3)c(=O)n2C)no1`: the “activity change, negative = inhibition” value was 6.78%.
Next, `CCOC(=O)c1ccc(NC(=O)c2c(NCc3cccs3)sc3c2CCCC3)cc1`: -9.56%; `CC(=O)c1cnc2ccc(-c3cc(Cl)c(O)c(Cl)c3)nc2c1NC1CCC(CN(C)C)CC1` (stereo not given): -1.45% [at 0.673 µM]; `Fc1ccc(-c2nc(-c3ccccc3F)[nH]c2-c2ccncc2)cc1`: -0.997%.
With `COc1ccc(NC(=O)C(c2ccccc2)N2Cc3ccccc3C2=O)cc1` (stereo not given) the figure was -21.3%; with `CCOc1cc(/C=C(\C#N)C(=O)Nc2ccccc2C)ccc1OCc1cc(=O)n2nc(CC)sc2n1`, -13.3%.
Next, `O=C(O)CC1CCC(c2ccc(-c3ccc(Nc4ccc(C(F)(F)F)nc4)cn3)cc2)CC1` (stereo not given): -2.5%; `CC(C)(C)OC(=O)N1CCC(c2c(C(=O)NCCc3ccsc3)cnn2-c2ccc(F)cc2F)CC1`: -7.51%.
In the case of `CC(C)CC(c1c(O)c(C=O)c(O)c(C=O)c1O)C1CCC(C)(O)C2CC(C(C)(C)O)CCC12C` (stereo not given), the “activity change, negative = inhibition” value was -6.01% [at 53.3 µM].
Next, `CCOc1cccc(CC(=O)N2CCc3c([nH]c4ccccc34)C2c2ccc(F)cc2)c1OCC` (stereo not given): -21.3%; `CC1CC2C3CCC4=CC(=O)C=C[C@]4(C)[C@@]3(F)[C@@H](O)C[C@]2(C)[C@@]1(O)C(=O)CO` (stereo not given in full): “inactive”; `CCc1cc2c(cc3c(=O)n(CC(=O)NCCc4ccc(OC)c(OC)c4)ncn32)s1`: 1.09%.
Next, `CO[C@H]1C[C@@H]2CC[C@@H](C)[C@@](O)(O2)C(=O)C(=O)N2CCCC[C@H]2C(=O)O[C@H]([C@H](C)C[C@H]2CC[C@@H](OP(C)(C)=O)[C@H](OC)C2)CC(=O)[C@H](C)/C=C(\C)[C@@H](O)[C@@H](OC)C(=O)[C@H](C)C[C@H](C)/C=C/C=C/C=C/1C`: -2.79% [at 53.3 µM].
For the compound `CCC/C=C/C=C/C1CC(O)C2(O)C(=O)OCC12` (stereo not given), the “activity change, negative = inhibition” value is 0.378%.
Consider `CCOc1ccc(S(=O)(=O)N2CCCCCC2)c2ccccc12`, for which the “activity change, negative = inhibition” value is -12.1%.
With `O=C(Cn1c(=O)n(Cc2cccs2)c(=O)c2cccnc21)Nc1ccc(F)cc1`, the “activity change, negative = inhibition” value is -20.5%.
With `Cc1ccccc1C#Cc1ccc(CCC(=O)O)cc1` the figure was -7.53%; with `CCN(Cc1ccccc1)C(=O)CCS(=O)(=O)c1ccc2c(c1)oc(=O)n2C`, -6.23%.
Next, `CCCN(C(=O)Cn1ncc2c([nH]c3ccc(C)cc32)c1=O)c1ccccc1C`: -18%; `CCc1cc2c(cc(C(=O)OC)n2Cc2nc(-c3ccc(C)cc3)oc2C)s1`: -12%.
On to `CCC1OC(=O)C(C)CC(C)C(=O)/C(C)=C/C(C)C(=O)/C=C/C1(C)O` (stereo not given), for which the “activity change, negative = inhibition” value was 4.92% [at 53.3 µM].
For `CSc1ccc(CCNC(=O)c2cc(C)nc3c2c(C)nn3-c2cccc(F)c2)cc1`, the “activity change, negative = inhibition” value is -4.49%.
Next, `C=C1CCC2C(C)(COC(C)=O)CCCC2(C)C1CCC(C)CC(=O)O` (stereo not given): -0.374% [at 53.3 µM]; `CC(O)C1CCC2C3CCC4CC(OC5OC(C(=O)O)C(O)C(O)C5O)CCC4(C)C3CCC12C` (stereo not given): -5.83%; `CC1(C)CC[C@]2(C(=O)O)CC[C@]3(C)C(=CCC4[C@@]5(C)C[C@H](O)[C@H](O[C@@H]6OC[C@H](O)[C@H](O)[C@H]6O)[C@@](C)(CO)C5CC[C@]43C)[C@@H]2C1` (stereo not given in full): 2.9% [at 20.6 µM].
Next, `CC(=O)O[C@@H]1CC2C(C)(C)C(=O)C=C[C@]2(C)C2CC[C@]3(C)C(=CC(=O)[C@@H]3c3ccoc3)[C@@]21C` (stereo not given in full): 8.3% [at 53.3 µM]; `COc1ccc(Cn2c(=O)n(-c3ccccc3C)c(=O)c3c4c(sc32)CN(C(C)=O)CC4)cc1`: -3.96%.
Next, `C/C=C(\C)C(=O)OC1C=C(C)CC(OC(=O)c2ccc(O)cc2)C2C1(C)CCC2(O)C(C)C` (stereo not given): -1.59% [at 53.3 µM].
